In PubChem BioAssay (Tox21):
Where “and” joins values, the source holds several entries; their conditions need not be identical. Identical values can stand only once. Inconclusive results are not listed. More than one record can exist for a structure, and the calls need not agree. Calls of active or inactive are those of the source. Calls come from the whole dose curve; as a rule, active = well fitted curve in the direction sought with a large enough effect in the repeat runs; inconclusive = weak or mixed curves; inactive = no such curve, though single readings can be large; an effect the other way counts as inactive or inconclusive.

Key:
[1] = Caspase-3/7 induction in HepG2 cells by small molecules, qHTS assay (AID 1346978); note: nearly all actives have a fitted effect of over 15% in size
Outline: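 Caspase-3/7 induction was measured by Caspase-Glo 3/7 luminescence (30 min, room temperature) after a 17 hr compound exposure of wild-type HepG2 cells seeded at 2,000 per well and pre-incubated 5 hr.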

[2] = Caspase-3/7 induction in CHO-K1 cells by small molecules, qHTS cell viability counter screen (AID 1346979); note: nearly all actives have a fitted effect of over 35% in size; note: potency is the fitted concentration of half-maximal effect
Outline: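 Cells (CHO-K1, wild type) are plated at 1,500 per well and incubated 5hr. Test compounds in DMSO are then pinned in, followed by 16hr at 37C and 5% CO2. Viability is read by CellTiter-Fluor fluorescence after 1hr.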

[3] = Caspase-3/7 induction in HepG2 cells by small molecules, qHTS cell viability counter screen (AID 1346981); note: nearly all actives have a fitted effect of over 30% in size; note: potency is the fitted concentration of half-maximal effect
Outline: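 Fluorescence read-out of live-cell protease activity (CellTiter-Fluor) after 1 hr with reagent. This was measured in the same wells as the caspase-3/7 luminescence, on HepG2 cells exposed to DMSO-dissolved compounds for 16 hr at 37 C.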

[4] = biological target: Nuclear receptor subfamily 1 group I member 2 (Homo sapiens) (UniProt O75469); test: Human pregnane X receptor (PXR) small molecule agonists, qHTS assay (AID 1346982); note: nearly all actives have a fitted effect of over 35% in size; note: potency is the fitted concentration of half-maximal effect
Nuclear receptor subfamily 1 group I member 2 (Homo sapiens), sequence (O75469 whole entry, looked up): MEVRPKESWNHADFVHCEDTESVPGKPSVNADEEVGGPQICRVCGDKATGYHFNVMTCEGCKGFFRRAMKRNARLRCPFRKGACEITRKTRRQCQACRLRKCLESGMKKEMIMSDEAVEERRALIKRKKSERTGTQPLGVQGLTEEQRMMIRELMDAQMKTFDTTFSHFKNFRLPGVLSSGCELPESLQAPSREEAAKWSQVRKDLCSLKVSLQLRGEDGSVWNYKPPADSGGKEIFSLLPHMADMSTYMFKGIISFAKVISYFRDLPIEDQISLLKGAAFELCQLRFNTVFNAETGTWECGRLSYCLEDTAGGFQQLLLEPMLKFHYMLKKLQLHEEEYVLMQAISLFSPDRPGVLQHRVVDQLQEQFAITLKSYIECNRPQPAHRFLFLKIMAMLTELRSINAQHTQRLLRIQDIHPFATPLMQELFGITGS
Outline: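 HepG2 PXR-Luc reporter line, 5% charcoal-stripped FBS; 5 hr pre-incubation, compound (DMSO) 24 hr at 37 C/5% CO2; ONE-Glo 30 min RT; luminescence read-out.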

[5] = biological target: Cytochrome P450 2D6 (Homo sapiens) (UniProt P10635); test: Cytochrome P450 Family 2 Subfamily D Member 6 (CYP2D6) small molecule antagonists: luciferase reporter qHTS assay (AID 1671196); note: nearly all actives have a fitted effect of over 50% in size; note: potency is the fitted concentration of half-maximal effect
Cytochrome P450 2D6 (Homo sapiens), sequence (P10635 whole entry, looked up): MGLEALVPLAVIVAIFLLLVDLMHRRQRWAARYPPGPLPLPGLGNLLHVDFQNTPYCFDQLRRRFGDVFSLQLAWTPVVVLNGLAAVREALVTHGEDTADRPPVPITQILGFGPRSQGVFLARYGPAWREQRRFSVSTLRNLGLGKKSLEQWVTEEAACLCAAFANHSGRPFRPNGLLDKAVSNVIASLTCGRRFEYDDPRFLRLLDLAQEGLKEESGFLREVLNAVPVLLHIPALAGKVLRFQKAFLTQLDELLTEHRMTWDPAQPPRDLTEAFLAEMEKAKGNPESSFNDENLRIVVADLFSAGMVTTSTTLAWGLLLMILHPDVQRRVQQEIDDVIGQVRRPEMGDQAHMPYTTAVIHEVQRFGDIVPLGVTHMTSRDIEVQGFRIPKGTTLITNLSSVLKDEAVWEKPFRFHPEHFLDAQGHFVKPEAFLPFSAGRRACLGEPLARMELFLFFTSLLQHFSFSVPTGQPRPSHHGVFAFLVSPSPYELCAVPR
Outline: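 Luminogenic proluciferin substrate, CYP2D6 enzyme; 10 min RT preincubation with compound, NADPH regeneration system added, 1 h RT. Stop/detection reagent, 20 min RT, luminescence read (RLU). Signal proportional to CYP activity.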

[6] = Caspase-3/7 induction in CHO-K1 cells by small molecules, qHTS assay (AID 1346980); note: nearly all actives have a fitted effect of over 15% in size
Outline: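 Luminescent Caspase-Glo 3/7 read (30min, room temperature) quantified apoptosis induction. Cells were wild-type CHO-K1, treated with compound for 17hr at 37 C and 5% CO2.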

[7] = biological target: Cytochrome P450 2C19 (Homo sapiens) (UniProt P33261); test: Cytochrome P450 Family 2 Subfamily C Member 19 (CYP2C19) small molecule antagonists: luciferase reporter qHTS assay (AID 1671197); note: nearly all actives have a fitted effect of over 65% in size; note: potency is the fitted concentration of half-maximal effect
Cytochrome P450 2C19 (Homo sapiens), sequence (P33261 whole entry, looked up): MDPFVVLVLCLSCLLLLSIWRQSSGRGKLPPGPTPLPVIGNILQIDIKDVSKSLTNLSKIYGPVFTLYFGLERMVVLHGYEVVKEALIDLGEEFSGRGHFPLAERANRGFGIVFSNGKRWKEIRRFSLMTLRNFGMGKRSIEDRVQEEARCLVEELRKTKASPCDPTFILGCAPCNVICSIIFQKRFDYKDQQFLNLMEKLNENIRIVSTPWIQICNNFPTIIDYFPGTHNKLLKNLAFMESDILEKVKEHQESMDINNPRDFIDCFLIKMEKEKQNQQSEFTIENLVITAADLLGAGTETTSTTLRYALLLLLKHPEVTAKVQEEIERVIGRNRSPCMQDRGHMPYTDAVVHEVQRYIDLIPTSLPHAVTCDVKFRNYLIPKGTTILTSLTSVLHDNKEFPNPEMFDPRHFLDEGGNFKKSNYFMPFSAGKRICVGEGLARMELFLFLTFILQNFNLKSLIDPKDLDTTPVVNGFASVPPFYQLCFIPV
Outline: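 Relative luminescence units recorded 20 min after the detection reagent stopped a 1 h, 37C CYP2C19 reaction on proluciferin substrate, which was started by NADPH regeneration following 10 min room-temperature compound preincubation; ketoconazole positive control.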

[8] = biological target: Nuclear receptor subfamily 1 group I member 2 (Rattus norvegicus) (UniProt Q9R1A7); test: Rat pregnane X receptor (rPXR) activation by small molecules, qHTS assay (AID 1346983); conditions: rPXR luciferase reporter cells, One-Glo luminescence, 24 h; max activation: stronger effect = higher value; note: nearly all actives have a fitted effect of over 20% in size; note: potency is the fitted concentration of half-maximal effect
Nuclear receptor subfamily 1 group I member 2 (Rattus norvegicus), sequence (Q9R1A7 whole entry, looked up): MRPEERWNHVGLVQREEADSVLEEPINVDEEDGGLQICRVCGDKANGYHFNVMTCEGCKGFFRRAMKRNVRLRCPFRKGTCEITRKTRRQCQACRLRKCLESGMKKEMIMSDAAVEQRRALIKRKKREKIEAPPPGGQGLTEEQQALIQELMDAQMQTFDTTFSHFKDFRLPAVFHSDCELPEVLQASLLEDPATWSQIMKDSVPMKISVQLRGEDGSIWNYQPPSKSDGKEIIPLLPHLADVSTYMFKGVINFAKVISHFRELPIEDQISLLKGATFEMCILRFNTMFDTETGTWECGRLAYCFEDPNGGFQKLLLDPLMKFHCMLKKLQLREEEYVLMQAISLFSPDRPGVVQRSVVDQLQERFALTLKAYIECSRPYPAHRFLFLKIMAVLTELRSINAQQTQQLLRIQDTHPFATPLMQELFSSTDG
Outline: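 Luminescent readout (One-Glo luciferase, 30 min room temperature) followed 24 hr compound treatment at 37 C of rPXR cells plated 2,000 per well and preincubated 5hr; qHTS format with compounds delivered in DMSO.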

[9] = biological target: Nuclear receptor subfamily 1 group I member 2 (Homo sapiens) (UniProt O75469); test: CYP3A4 induction through human pregnane X receptor (PXR) by small molecules, qHTS assay (AID 1346984); note: nearly all actives have a fitted effect of over 40% in size
Outline: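 HepG2-derived DPX-2 line carrying PXR plus a CYP3A4-promoter luciferase reporter; cells plated 5 hr, compound-exposed 24 hr at 37C. CYP3A4 activity probed with 3uM (final) Luciferin-IPA for 3hr, then luciferase read after One-Glo.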

[10] = biological target: Nuclear receptor subfamily 1 group I member 2 (Homo sapiens) (UniProt O75469); test: Human pregnane X receptor (PXR) activation by small molecules, qHTS assay (AID 1346985); note: nearly all actives have a fitted effect of over 40% in size; note: potency is the fitted concentration of half-maximal effect
Outline: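 DPX-2 cells (HepG2 co-transfected with a PXR response element and a CYP3A4-promoter luciferase construct) were seeded at 2,000 per well, rested 5 hr at 37C, then exposed to DMSO-dissolved compounds for 24 hr. Activation was read as luciferase luminescence.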
% is set by controls: 0 for no effect and ±100 for the full control effect.

c1ccc2c(c1)[nH]c1ccccc12
inactive: Potency [1] | Potency [2] | Potency [3]
39.2 µM (active) and inactive: Potency [5]
active: Potency [4] 47.7 µM and 61.1 µM

NCCOCCO
inactive: Potency [1] | Potency [2] | Potency [3] | Potency [4] | Potency [5]

c1ccc2cc3ccccc3cc2c1
active: Potency [4] 35.5 µM and 21.7 µM
inactive: Potency [1] | Potency [2] | Potency [3] | Potency [5]

CC(C)(C)c1cccc(C(C)(C)C)c1O
39 µM (active) and inactive: Potency [5]
59.8 µM (active) and inactive: Potency [4]
inactive: Potency [1] | Potency [2] | Potency [3]

C=CC(C)(O)CCC=C(C)C (stereo unspecified)
inactive: Potency [1] | Potency [2] | Potency [3] | Potency [4] | Potency [5]

CC1(C)NC(=O)N(c2ccc([N+](=O)[O-])c(C(F)(F)F)c2)C1=O
inactive: Potency [1] | Potency [6] | Potency [3] | Potency [5]
active: Potency [7] 2.52 µM and 1.38 µM

C[C@]12CC[C@@H]3c4ccc(O)cc4CC[C@H]3[C@@H]1CC[C@@H]2O
inactive: Potency [6] | Potency [3] | max activation [8] -1.66%
active: Potency [2] 61 µM and 61.1 µM | Potency [7] 7.95 µM and 5.64 µM
8.92 µM (active) and inactive: Potency [5]

O=C(O)CCCCCCCCCCCC(=O)O
active: Potency [5] 17.6 µM | Potency [7] 17.6 µM and 39.9 µM
inactive: Potency [1] | Potency [2] | Potency [3] | Potency [4]

CN(C)CCCN1c2ccccc2Sc2ccc(Cl)cc21
active: Potency [2] 54.5 µM and 29.8 µM | Potency [3] 61.1 µM and 29.8 µM

C=CCNCC=C
inactive: Potency [1] | Potency [2] | Potency [3] | Potency [4] | Potency [5]

CC(=O)[C@H]1CC[C@H]2[C@@H]3CC=C4C[C@@H](O)CC[C@]4(C)[C@H]3CC[C@]12C
active: Potency [4] 24.3 µM and 23.7 µM
inactive: Potency [1] | Potency [2] | Potency [3] | max activation [8] -3.68% | Potency [9] | Potency [10] | Potency [5] | Potency [7]

CC1(C)O[C@@H]2C[C@H]3[C@@H]4C[C@H](F)C5=CC(=O)C=C[C@]5(C)[C@@]4(F)[C@@H](O)C[C@]3(C)[C@]2(C(=O)CO)O1
active: Potency [4] 24.3 µM and 8.41 µM | Potency [8] 11.2 µM | Potency [10] 15.8 µM
inactive: Potency [1] | Potency [2] | Potency [3] | Potency [5] | Potency [7]

[O-]/[N+](=N\O)c1ccccc1
active: Potency [7] 62.7 µM and 39.9 µM
inactive: Potency [1] | Potency [2] | Potency [3] | Potency [5]

Nc1cc(Cl)c(N)c(Cl)c1
inactive: Potency [1] | Potency [2] | Potency [3]
active: Potency [4] 68 µM and 54.5 µM | Potency [5] 25 µM

Cc1cccc(Nc2ccccc2C(=O)O)c1C
48.6 µM (active) and inactive: Potency [4]
inactive: Potency [1] | Potency [2] | Potency [3] | Potency [5] | Potency [7]

COC(=O)c1ccc(C)cc1
inactive: Potency [1] | Potency [2] | Potency [3] | Potency [4] | Potency [5]

C=C1C[C@H]2[C@@H]3C=C(C)C4=CC(=O)CC[C@]4(C)[C@H]3CC[C@]2(C)[C@@]1(OC(C)=O)C(C)=O
active: Potency [4] 31.3 µM | Potency [7] 28.9 µM and 9.77 µM
inactive: Potency [1] | Potency [6] | Potency [3] | Potency [9] | Potency [10] | Potency [5]

Nc1ccc(O)c(N)c1
active: Potency [2] 60.7 µM and 30.6 µM | Potency [3] 54.1 µM and 48.6 µM | Potency [5] 35.3 µM and 31.7 µM | Potency [7] 35.3 µM and 35.6 µM
inactive: Potency [1] | Potency [4]

CCC(Cc1c(I)cc(I)c(N)c1I)C(=O)O (stereo unspecified)
active: Potency [4] 52.8 µM
inactive: Potency [1] | Potency [2] | Potency [3] | max activation [8] -1.5% | Potency [9] | Potency [10] | Potency [5] | Potency [7]

O=C(O)CCCC(=O)O
inactive: Potency [1] | Potency [2] | Potency [3] | Potency [4]
22 µM (active) and inactive: Potency [5] | Potency [7]

Clc1ccc(Sc2cc(Cl)c(Cl)cc2Cl)cc1
59.5 µM (active) and inactive: Potency [4]
inactive: Potency [1] | Potency [2] | Potency [3] | Potency [5]
